{"source": "the supplement of paper PMC12819154", "about": "“High-throughput peptide-centric local stability assay extends protein–ligand identification to membrane proteins, tissues and bacteria” (Nature Structural & Molecular Biology, 2025)"}
{"compound": "CN[C@@H]1C[C@H]2O[C@@](C)([C@@H]1OC)n1c3ccccc3c3c4c(c5c6ccccc6n2c5c31)C(=O)NC4 [staurosporine]", "assay": "log2 fold change of tryptic peptide abundance, ligand vs vehicle (limited proteolysis) (log2 ratio); higher = more trypsin-susceptible (destabilized)", "conditions": "ligand concentration: 20 uM; sample: K562 cleared lysate; digestion: 4 min, 22 C (HT-PELSA RT4min, Orbitrap Astral)"}
{"target": "UniProt Q9NYV4 (peptide sequence: EIVTDKQDALDFKK, peptide start residue: 791)", "log2 fold change": -1.83}
{"target": "KSR1 (peptide sequence: LSHDWLCYLAPEIVR, peptide start residue: 771) (UniProt Q8IVT5)", "log2 fold change": -0.299}
{"target": "UTP11 (peptide sequence: SELHLLDFQGK, peptide start residue: 121) (UniProt Q9Y3A2)", "sequence (Q9Y3A2 whole entry)": "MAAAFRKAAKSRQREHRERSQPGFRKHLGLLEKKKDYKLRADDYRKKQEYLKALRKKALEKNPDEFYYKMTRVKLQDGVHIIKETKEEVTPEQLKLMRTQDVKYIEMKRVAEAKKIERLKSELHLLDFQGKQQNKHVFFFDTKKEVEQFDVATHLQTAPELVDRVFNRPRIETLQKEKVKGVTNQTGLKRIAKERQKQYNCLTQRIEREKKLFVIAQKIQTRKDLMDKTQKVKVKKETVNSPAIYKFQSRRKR", "log2 fold change": -1.12}
{"target": "EIF2B1 (peptide sequence: VAQTGQDLK, peptide start residue: 259) (UniProt Q14232)", "sequence (Q14232 whole entry)": "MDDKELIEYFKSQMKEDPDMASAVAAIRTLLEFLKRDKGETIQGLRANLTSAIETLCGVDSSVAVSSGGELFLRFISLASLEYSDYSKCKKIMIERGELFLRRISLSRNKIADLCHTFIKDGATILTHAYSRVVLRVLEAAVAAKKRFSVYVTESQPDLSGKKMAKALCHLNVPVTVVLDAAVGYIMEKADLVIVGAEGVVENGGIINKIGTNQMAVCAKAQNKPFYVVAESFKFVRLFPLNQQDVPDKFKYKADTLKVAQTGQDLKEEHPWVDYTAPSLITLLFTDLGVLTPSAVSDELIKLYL", "log2 fold change": 0.366}
{"target": "TBK1 (peptide sequence: VIGEDGQSVYK, peptide start residue: 144) (UniProt Q9UHD2)", "log2 fold change": -1.75}
{"target": "PDS5A (peptide sequence: SHDPEEAIRHDVIVTIITAAK, peptide start residue: 369) (UniProt Q29RF7)", "log2 fold change": 0.622}
{"target": "UniProt O75153 (peptide sequence: VVEEPYTVR, peptide start residue: 118)", "log2 fold change": 0.461}
{"target": "DCUN1D5 (peptide sequence: SMLALLLGR, peptide start residue: 164) (UniProt Q9BTE7)", "log2 fold change": 1.45}
{"target": "EPHB3 (peptide sequence: VSDFGLSR, peptide start residue: 537) (UniProt P54753)", "sequence (P54753 whole entry)": "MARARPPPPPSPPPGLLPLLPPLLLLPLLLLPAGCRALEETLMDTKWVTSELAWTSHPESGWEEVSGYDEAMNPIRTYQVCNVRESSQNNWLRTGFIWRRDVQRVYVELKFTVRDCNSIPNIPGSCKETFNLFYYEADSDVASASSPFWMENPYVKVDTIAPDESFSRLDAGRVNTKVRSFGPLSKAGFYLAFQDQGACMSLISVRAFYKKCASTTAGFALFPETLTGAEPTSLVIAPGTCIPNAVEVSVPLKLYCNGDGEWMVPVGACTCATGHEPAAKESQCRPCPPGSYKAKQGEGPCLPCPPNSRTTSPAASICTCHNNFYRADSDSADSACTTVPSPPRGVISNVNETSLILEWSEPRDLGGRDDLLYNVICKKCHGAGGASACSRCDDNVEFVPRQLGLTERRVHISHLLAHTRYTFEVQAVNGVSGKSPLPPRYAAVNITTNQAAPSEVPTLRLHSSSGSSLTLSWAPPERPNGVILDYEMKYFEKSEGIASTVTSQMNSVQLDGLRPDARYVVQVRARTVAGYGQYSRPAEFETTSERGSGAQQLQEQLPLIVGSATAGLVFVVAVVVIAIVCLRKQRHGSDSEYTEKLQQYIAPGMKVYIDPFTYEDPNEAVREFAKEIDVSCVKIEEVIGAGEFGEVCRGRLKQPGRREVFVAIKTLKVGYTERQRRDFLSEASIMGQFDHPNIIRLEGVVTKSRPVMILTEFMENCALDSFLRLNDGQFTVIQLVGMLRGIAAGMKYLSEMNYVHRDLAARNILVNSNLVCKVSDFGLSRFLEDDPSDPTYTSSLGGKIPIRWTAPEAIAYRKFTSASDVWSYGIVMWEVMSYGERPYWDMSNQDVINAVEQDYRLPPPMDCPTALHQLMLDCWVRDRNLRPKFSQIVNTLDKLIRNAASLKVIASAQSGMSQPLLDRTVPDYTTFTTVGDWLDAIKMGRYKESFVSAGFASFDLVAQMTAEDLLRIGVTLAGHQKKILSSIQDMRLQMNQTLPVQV", "log2 fold change": 0.918}
{"target": "RBM34 (peptide sequence: NGAQIADGFR, peptide start residue: 263) (UniProt P42696)", "log2 fold change": 0.437}
{"target": "ULK1 (peptide sequence: LFLQQIAGAMR, peptide start residue: 117) (UniProt O75385)", "log2 fold change": -1.62}
{"target": "UniProt Q8TBX8 (peptide sequence: HGAGAEISTVHPEQYAK, peptide start residue: 394)", "log2 fold change": -1.92}
{"target": "UniProt P45983 (peptide sequence: MLVIDASK, peptide start residue: 301)", "log2 fold change": -1.77}
{"target": "XRCC5 (peptide sequence: VDEEQMK, peptide start residue: 326) (UniProt P13010)", "log2 fold change": -0.825}
{"target": "UniProt P51812 (peptide sequence: DILVEVNHPFIVK, peptide start residue: 120)", "log2 fold change": -0.86}
{"target": "AP2B1 (peptide sequence: VIAAMTVGK, peptide start residue: 37) (UniProt P63010)", "sequence (P63010 whole entry)": "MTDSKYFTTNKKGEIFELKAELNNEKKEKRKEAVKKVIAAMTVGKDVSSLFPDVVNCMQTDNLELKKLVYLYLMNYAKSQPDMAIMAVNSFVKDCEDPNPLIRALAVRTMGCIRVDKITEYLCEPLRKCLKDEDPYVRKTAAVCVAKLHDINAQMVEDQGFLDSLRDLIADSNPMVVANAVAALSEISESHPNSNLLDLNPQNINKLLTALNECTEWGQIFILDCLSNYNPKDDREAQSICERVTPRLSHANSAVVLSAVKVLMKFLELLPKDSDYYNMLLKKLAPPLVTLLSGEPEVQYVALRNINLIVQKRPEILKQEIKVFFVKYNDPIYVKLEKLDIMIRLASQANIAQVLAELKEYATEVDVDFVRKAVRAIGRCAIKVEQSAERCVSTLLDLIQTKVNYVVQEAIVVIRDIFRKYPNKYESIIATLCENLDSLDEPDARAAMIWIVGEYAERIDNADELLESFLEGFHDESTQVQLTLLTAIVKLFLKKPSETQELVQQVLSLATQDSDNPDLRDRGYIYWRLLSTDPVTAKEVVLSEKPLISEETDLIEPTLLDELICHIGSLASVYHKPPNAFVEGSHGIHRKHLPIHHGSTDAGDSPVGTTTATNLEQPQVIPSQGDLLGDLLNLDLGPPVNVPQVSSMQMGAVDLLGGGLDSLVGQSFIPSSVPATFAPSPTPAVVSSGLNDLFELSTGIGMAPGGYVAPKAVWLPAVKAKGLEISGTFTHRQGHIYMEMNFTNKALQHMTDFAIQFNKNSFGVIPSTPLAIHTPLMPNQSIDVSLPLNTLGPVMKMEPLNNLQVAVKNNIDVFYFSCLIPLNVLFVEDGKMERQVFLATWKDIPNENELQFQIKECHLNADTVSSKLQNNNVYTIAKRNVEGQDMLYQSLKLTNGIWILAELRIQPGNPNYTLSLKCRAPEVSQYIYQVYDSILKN", "log2 fold change": 0.277}
{"target": "UniProt P19784 (peptide sequence: HLVSPEALDLLDKLLR, peptide start residue: 292)", "log2 fold change": -2.25}
{"target": "USP28 (peptide sequence: FVDPSAALDLLK, peptide start residue: 232) (UniProt Q96RU2)", "sequence (Q96RU2 whole entry)": "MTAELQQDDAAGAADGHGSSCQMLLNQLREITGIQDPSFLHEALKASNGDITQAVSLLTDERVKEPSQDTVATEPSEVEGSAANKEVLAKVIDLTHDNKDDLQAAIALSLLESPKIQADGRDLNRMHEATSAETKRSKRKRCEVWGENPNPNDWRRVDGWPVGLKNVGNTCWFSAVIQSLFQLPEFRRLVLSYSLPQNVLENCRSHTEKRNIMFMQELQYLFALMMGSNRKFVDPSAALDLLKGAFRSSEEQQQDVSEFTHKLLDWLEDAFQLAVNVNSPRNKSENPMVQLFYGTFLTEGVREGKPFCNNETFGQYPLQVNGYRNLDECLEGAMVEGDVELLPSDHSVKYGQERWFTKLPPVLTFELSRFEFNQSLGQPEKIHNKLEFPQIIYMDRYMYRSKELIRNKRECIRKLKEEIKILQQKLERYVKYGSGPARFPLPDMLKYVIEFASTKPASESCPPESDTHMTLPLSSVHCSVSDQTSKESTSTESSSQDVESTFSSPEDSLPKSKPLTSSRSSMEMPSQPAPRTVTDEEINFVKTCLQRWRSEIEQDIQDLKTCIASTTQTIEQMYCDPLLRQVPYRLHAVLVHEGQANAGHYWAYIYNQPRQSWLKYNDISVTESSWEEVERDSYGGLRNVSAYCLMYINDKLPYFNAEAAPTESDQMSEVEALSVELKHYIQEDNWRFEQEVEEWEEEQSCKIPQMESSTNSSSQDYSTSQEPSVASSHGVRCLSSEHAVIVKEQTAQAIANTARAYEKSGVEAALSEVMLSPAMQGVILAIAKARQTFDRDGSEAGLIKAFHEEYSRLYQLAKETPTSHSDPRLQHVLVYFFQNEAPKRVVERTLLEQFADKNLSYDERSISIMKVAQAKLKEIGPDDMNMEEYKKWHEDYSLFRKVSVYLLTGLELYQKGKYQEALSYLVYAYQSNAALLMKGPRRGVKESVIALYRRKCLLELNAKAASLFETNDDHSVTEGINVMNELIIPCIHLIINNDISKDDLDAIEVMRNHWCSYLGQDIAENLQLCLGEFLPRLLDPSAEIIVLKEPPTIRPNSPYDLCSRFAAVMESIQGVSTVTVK", "log2 fold change": 0.578}
{"target": "TIMM44 (peptide sequence: ALSQGVESVKK, peptide start residue: 178) (UniProt O43615)", "log2 fold change": 0.555}
{"target": "MAP3K4 (peptide sequence: DFLSHCLESDPK, peptide start residue: 1576) (UniProt Q9Y6R4)", "log2 fold change": -1.49}
{"target": "CDK9 (peptide sequence: EGFPITALR, peptide start residue: 57) (UniProt P50750)", "sequence (P50750 whole entry)": "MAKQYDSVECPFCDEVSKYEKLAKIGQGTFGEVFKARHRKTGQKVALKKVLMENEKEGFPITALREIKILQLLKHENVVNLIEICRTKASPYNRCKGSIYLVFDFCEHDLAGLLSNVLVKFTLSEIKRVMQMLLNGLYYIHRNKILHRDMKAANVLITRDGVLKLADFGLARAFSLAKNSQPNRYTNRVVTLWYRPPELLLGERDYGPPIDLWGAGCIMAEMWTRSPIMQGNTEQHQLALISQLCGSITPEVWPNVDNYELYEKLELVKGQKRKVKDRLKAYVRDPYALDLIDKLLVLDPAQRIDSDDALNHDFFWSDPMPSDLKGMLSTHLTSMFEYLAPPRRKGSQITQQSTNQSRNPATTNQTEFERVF", "log2 fold change": -1.73}
{"target": "UniProt Q00537 (peptide sequence: LGEGTYATVYK, peptide start residue: 171)", "log2 fold change": -2.88}
{"target": "PRKACB (peptide sequence: QIEHTLNEK, peptide start residue: 85) (UniProt P22694)", "log2 fold change": 1.81}
{"target": "TNIK (peptide sequence: KFQSFIESCLVK, peptide start residue: 261) (UniProt Q9UKE5)", "log2 fold change": -0.632}
{"target": "UniProt Q16512 (peptide sequence: IADFGLCK, peptide start residue: 756)", "log2 fold change": -2.52}
{"target": "CDKL1 (peptide sequence: LCDFGFAR, peptide start residue: 693) (UniProt Q00532)", "log2 fold change": -0.936}
{"target": "UniProt O14920 (peptide sequence: AAMMNLLR, peptide start residue: 453)", "sequence (O14920 whole entry)": "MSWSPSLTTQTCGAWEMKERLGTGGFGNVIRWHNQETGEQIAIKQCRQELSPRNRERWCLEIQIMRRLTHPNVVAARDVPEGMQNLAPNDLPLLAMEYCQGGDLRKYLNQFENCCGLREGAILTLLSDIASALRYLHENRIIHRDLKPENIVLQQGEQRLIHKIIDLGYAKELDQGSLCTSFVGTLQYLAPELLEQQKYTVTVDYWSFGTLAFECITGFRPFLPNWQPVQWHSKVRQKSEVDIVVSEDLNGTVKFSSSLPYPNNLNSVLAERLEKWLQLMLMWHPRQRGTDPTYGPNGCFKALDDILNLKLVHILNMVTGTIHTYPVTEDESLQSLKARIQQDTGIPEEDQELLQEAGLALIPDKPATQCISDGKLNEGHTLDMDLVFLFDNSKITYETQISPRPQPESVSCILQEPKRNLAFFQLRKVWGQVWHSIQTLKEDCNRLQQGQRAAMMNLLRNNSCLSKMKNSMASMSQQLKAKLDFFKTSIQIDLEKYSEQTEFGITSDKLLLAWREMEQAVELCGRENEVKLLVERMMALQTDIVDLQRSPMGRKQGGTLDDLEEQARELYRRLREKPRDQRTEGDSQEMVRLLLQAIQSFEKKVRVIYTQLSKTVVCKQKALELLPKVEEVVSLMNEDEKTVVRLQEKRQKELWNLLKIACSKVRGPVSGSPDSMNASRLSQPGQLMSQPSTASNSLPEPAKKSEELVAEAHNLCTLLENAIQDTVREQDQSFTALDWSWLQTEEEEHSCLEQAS", "log2 fold change": 0.5}
{"target": "CDK5 (peptide sequence: DLKPQNLLINR, peptide start residue: 126) (UniProt Q00535)", "sequence (Q00535 whole entry, looked up)": "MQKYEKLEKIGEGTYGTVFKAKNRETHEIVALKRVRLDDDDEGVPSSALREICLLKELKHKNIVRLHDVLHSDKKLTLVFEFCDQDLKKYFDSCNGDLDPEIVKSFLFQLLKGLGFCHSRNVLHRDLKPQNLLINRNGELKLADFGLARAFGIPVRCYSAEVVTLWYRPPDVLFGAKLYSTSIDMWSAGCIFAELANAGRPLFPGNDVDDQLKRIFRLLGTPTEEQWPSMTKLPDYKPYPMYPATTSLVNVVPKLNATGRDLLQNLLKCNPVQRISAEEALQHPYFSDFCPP", "log2 fold change": -3.41}
{"target": "UniProt O75582 (peptide sequence: VGIENFELLK, peptide start residue: 44)", "log2 fold change": -0.481}
